High-throughput results deposited in PubChem by National Center for Advancing Translational Sciences (NCATS).
Tb PYK inh = T. brucei pyruvate kinase inhibition | AID 624173 | Q57TT1 | 0.12% of 410,000 active | TbPYK enzyme, Kinase-Glo Plus ATP luminescence, 45 min | Potency, µM (doses to about 76.8 µM), usual class: inhibitors; also: nearly all actives have a fitted effect of over 50% in size
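Enzyme and substrate buffer are dispensed first and compound is pin-transferred. ADP at 130 uM final then starts the reaction, which runs 45 min at room temperature. Detection reagent is added for 10 min before luminescence is imaged.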
RE007 growth inh = less growth of the S. pombe RE007 Vpr strain | S. pombe RE007 Vpr strain, BacTiter-Glo ATP luminescence, 24 h | Potency, µM (titrated, usually from 92.2 µM), actives largely listed as inhibitors | 0.21% of 360,000 active | AID 651644; active = well fitted falling curve with a large enough effect; inconclusive = small, poorly fitted or top-dose-only effect; inactive = no such curve, though single readings can be large or run the other way; also: nearly all actives have a fitted effect of over 50% in size
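Fission yeast RE007 carrying one integrated HIV-1 vpr copy, seeded at OD 0.01 in PMG+AL medium with 23 nL pinned compound. Grown 24 h at 30 degrees; viability read by BacTiter-Glo luminescence after 5 min.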
Giardia FBPA inh-1 = inhibitors of Giardia lamblia fructose-1,6-bisphosphate aldolase; A8B2U2; purified Giardia FBPA; Potency, µM (doses to about 59.6 µM), most hits filed as inhibitors; 0.71% of 290,000 active; also: nearly all actives have a fitted effect of over 55% in size
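40 nM FBPA preincubated 10 min at RT with compound (up to 57.5 uM final), then substrate plus GAPDH/TPI/NAD/arsenate coupling and diaphorase/resazurin added. Fluorescence read after 20 min at RT, 525/598 nm.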
LmPK inh = inhibitors of Leishmania mexicana pyruvate kinase | purified LmPK, Kinase-Glo ATP luminescence, 1 h | Q27686 | 0.37% of 290,000 active | Potency, µM (series often up to 57.5 µM), usual class: inhibitors | AID 1721
Target sequence (Q27686 whole entry, looked up): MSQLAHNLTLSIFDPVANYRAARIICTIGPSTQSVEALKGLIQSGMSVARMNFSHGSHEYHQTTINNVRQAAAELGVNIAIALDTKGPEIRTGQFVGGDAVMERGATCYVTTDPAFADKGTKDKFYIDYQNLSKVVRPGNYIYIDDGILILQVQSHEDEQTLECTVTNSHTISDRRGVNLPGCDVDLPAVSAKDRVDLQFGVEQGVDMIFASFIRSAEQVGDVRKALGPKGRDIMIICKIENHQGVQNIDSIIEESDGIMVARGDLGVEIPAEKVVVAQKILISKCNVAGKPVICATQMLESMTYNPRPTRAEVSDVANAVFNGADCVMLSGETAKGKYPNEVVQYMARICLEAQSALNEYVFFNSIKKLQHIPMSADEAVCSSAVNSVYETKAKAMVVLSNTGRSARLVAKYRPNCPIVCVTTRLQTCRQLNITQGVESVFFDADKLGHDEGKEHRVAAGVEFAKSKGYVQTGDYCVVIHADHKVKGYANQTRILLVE
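Screened at intermediate enzyme activity to detect both inhibitors and activators: LmPK at 0.1 nM, with a 0.5 nM enzyme column as activation reference. PEP 0.5 mM, ADP 0.1 mM; ATP detected by luminescence after 1 h.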
Sm TGR block = blocks Schistosoma mansoni thioredoxin glutathione reductase | 3% of 360,000 active | Potency, µM (highest dose often 114 µM), actives largely listed as inhibitors | AID 485364 | purified TGR, DTNB reduction, TNB absorbance 405 nm; also: nearly all actives have a fitted effect of over 60% in size
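TGR 20 nM + NADPH 100 uM (dispensed conc.), cpd preinc 15 min RT; start with NADPH (500 uM addition) then DTNB (15 mM addition). Kinetic TNB absorbance, 405 nm filter. Four-parameter Hill fit across titration.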
Giardia growth = blocks growth of Giardia lamblia trophozoites; shares compounds with Giardia FBPA inh-1; Giardia lamblia trophozoite growth inhibition; Potency, µM (series often up to 57.5 µM), usual class: inhibitors; 5% of 1,500 active;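 also: trophozoites exposed to compound for 48 h at 37 °C; nearly all actives have a fitted effect of over 70% in size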
Mammalian tox = mammalian cytotoxicity of Giardia aldolase inhibitor hits; Potency, µM (titrated, usually from 57.5 µM), usual class: inhibitors; mammalian cell viability counter-screen, qHTS; shares compounds with Giardia FBPA inh-1; 4% of 1,500 active; AID 2786;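 also: Chinese hamster ovary cells used as mammalian cytotoxicity surrogate; viability measured as cellular ATP by luminescence; compound exposure lasted 48 h before reading; nearly all actives have a fitted effect of over 60% in size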
Giardia FBPA inh-2 = confirmation of Giardia fructose-bisphosphate aldolase inhibitors; shares compounds with Giardia FBPA inh-1; purified Giardia aldolase enzyme activity, qHTS; Potency, µM (doses to about 57.5 µM), actives largely listed as inhibitors; 5% of 1,500 active; AID 2787; also: nearly all actives have a fitted effect of over 45% in size
Rabbit aldolase = rabbit FBP aldolase inhibition by Giardia aldolase hits | Potency, µM (doses to about 57.5 µM), most hits filed as inhibitors | AID 2794 | Rabbit muscle FBPA enzyme inhibition, selectivity counter-screen | 4% of 1,500 active | shares compounds with Giardia FBPA inh-1; also: nearly all actives have a fitted effect of over 60% in size
GAPDH counter = counter-screen for Giardia aldolase inhibitors: GAPDH coupling enzyme; Potency, µM (doses to about 57.5 µM), hits mostly inhibitors; 6% of 1,500 active; GAPDH coupling enzyme counterscreen, biochemical, qHTS; shares compounds with Giardia FBPA inh-1; also: nearly all actives have a fitted effect of over 55% in size
Of the large screens only hits and unclear results are named; the others gave an inactive call (follow-up assays come after a bar, where shown); [ ] = dose if it differs, or a comment. Sampled rows, rich in hits. Any-hit rate of the full collection: about 3.3%. Unless noted, calls follow the shape of the dose curve; as a rule, active = well fitted curve in the direction sought with a large enough effect; inconclusive = small, poorly fitted or top-dose-only effect, or another doubt; inactive = no such curve, though single readings can be large; an effect the other way counts as inactive or inconclusive.

O=C(Nc1ccc(Br)cc1)c1cccc(-n2cnnn2)c1	none
COc1cccc(Cn2c(=O)cnc3cnc(Nc4cccc(OC)c4)nc32)c1	none (no result: Tb PYK inh, RE007 growth inh, LmPK inh, Sm TGR block)
CC(=O)NC(c1cccs1)c1cc([N+](=O)[O-])c2cccnc2c1O (configuration not stated)	Giardia FBPA inh-1 inconclusive | Giardia growth inactive | Mammalian tox 29µM | Giardia FBPA inh-2 inconclusive | Rabbit aldolase inconclusive | GAPDH counter 13µM
CC1(C(=O)NC(=S)N(CCC#N)Cc2cccnc2)CC1(Cl)Cl (configuration not stated)	Giardia FBPA inh-1 18µM (no result: Tb PYK inh, RE007 growth inh) | Giardia growth inactive[10.4 µM] | Mammalian tox inactive | Giardia FBPA inh-2 inactive | Rabbit aldolase inactive | GAPDH counter inactive
Cc1[nH]c2ccccc2c1/C=N/NC(=O)Cc1cccs1	none
Cc1cccc(C)c1N1C(=O)C2ON(c3ccccc3)C(c3ccncc3)C2C1=O (configuration not stated)	none
CCC(C)N1C(=O)/C(=C/c2ccc3c(c2)CCN3CCCCl)C(=O)NC1=S (configuration not stated)	Tb PYK inh inconclusive, Giardia FBPA inh-1 11µM, Sm TGR block inconclusive | Giardia growth inactive[10.4 µM] | Mammalian tox inactive | Giardia FBPA inh-2 inconclusive | Rabbit aldolase inactive | GAPDH counter inactive
O=c1[nH]c(CSc2cccc[n+]2[O-])nc2ccccc12	Giardia FBPA inh-1 14µM | Giardia growth inactive[10.4 µM] | Mammalian tox inactive | Giardia FBPA inh-2 inactive | Rabbit aldolase inactive | GAPDH counter inactive
COc1cccc(COCC(O)Cn2cnc3cc(C)c(C)cc32)c1 (configuration not stated)	Giardia FBPA inh-1 19.9µM | Giardia growth inactive[10.4 µM] | Mammalian tox inactive | Giardia FBPA inh-2 inactive | Rabbit aldolase inactive | GAPDH counter inactive
COc1cccc(CN2CCN(Cc3cc(OC)c(OC)c(OC)c3)CC2)c1OC	Giardia FBPA inh-1 13µM | Giardia growth inconclusive | Mammalian tox inactive | Giardia FBPA inh-2 inactive | Rabbit aldolase inactive | GAPDH counter inactive
Nc1nc(CN2CCN(Cc3ccccc3)CC2)nc(Nc2ccccc2)n1	Sm TGR block inconclusive
Clc1ccc(OCCn2ccnc2)cc1Cl	Giardia FBPA inh-1 inconclusive
Cc1ccccc1NC(=O)CSc1nnc(-c2ccco2)n1N	none (no result: Giardia FBPA inh-1, LmPK inh)
O=C(NCC(=O)N1CCC2(CC1)NCCc1[nH]cnc12)c1ccc(F)cc1	none (no result: Giardia FBPA inh-1)
Cc1oc2c(O)c(O)ccc2c(=O)c1-c1ccccc1	Giardia FBPA inh-1 11µM | Giardia growth inactive | Mammalian tox inactive | Giardia FBPA inh-2 inactive | Rabbit aldolase inconclusive | GAPDH counter inactive
COc1ccc(S(=O)(=O)N2CCCN(CCC(=O)Nc3cccc(C(F)(F)F)c3)CC2)cc1	none
Cn1c(=O)c2ccccc2n2c(=S)[nH]nc12	Giardia FBPA inh-1 15.8µM | Giardia growth inactive | Mammalian tox inactive | Giardia FBPA inh-2 inactive | Rabbit aldolase inactive | GAPDH counter inactive
CCCCn1c(-c2ccco2)n[nH]c1=S	Tb PYK inh inconclusive
Nc1nnc(-c2ccco2)s1	Giardia FBPA inh-1 6.3µM | Giardia growth inactive | Mammalian tox inactive | Giardia FBPA inh-2 inactive | Rabbit aldolase inactive | GAPDH counter inactive
COc1cccc(CN2CCN(Cc3cccc(Oc4ccccc4)c3)CC2)c1OC	Giardia FBPA inh-1 16µM | Giardia growth inactive | Mammalian tox inconclusive | Giardia FBPA inh-2 inactive | Rabbit aldolase inactive | GAPDH counter inactive
COC(=O)c1cccnc1NC(=S)NNC(=O)c1ccncc1	Giardia FBPA inh-1 7.1µM (no result: Tb PYK inh) | Giardia growth inactive | Mammalian tox inactive | Giardia FBPA inh-2 inactive | Rabbit aldolase inactive | GAPDH counter inactive
COc1cc(S(=O)(=O)NCCN2CCOCC2)ccc1-n1cnnn1	Giardia FBPA inh-1 17.7µM | Giardia growth inactive[10.4 µM] | Mammalian tox inactive | Giardia FBPA inh-2 inactive | Rabbit aldolase inactive | GAPDH counter inactive
COC(=O)c1cc(=O)c2c(C)nc(C(Cl)(Cl)Cl)nc2[nH]1	Giardia FBPA inh-1 20µM | Giardia growth inactive | Mammalian tox inactive | Giardia FBPA inh-2 inactive | Rabbit aldolase inactive | GAPDH counter inactive
Cc1ccc(NC(=O)CN2CCC(NC(=O)c3ccccc3F)CC2)cc1C	Giardia FBPA inh-1 17.8µM | Giardia growth inconclusive | Mammalian tox inactive | Giardia FBPA inh-2 inactive | Rabbit aldolase inactive | GAPDH counter inactive
CSc1nc2nccc(-c3ccc(-c4ccccc4)cc3)n2n1	none
Cc1cc(/C=C(\C#N)C(=O)NCC2CCCO2)c(C)n1-c1ccc(Cl)cc1 (configuration not stated)	none
CCN(CC(=O)Nc1c(F)cccc1F)C(=O)c1cc(S(=O)(=O)NCc2ccccc2)ccc1C	none (no result: Giardia FBPA inh-1, LmPK inh)
CCc1cc(C=C(Cl)Cl)oc(=O)c1C	none
O=C(NC(=S)Nc1nc2ccccc2s1)c1ccco1	Giardia FBPA inh-1 5µM | Giardia growth 7.9µM | Mammalian tox inconclusive | Giardia FBPA inh-2 inactive | Rabbit aldolase inactive | GAPDH counter inactive
Cc1ccc(C(=O)N2CCCCC2)cc1S(=O)(=O)N1CCCCCC1	none (no result: Giardia FBPA inh-1)
